Test results reported in the supplement of paper PMC10646978.
± gives the standard deviation.

Experiments:
Conditions in all cases: modulator concentration 10 µM
[1] = system: RAW-Dual (murine macrophage reporter line); experiment: NF-kB reporter (SEAP) activity fold change vs agonist alone; higher = enhanced NF-kB activity
Procedure, shortened: (§1)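 RAW-Dual murine macrophage reporter cells were seeded at 50 000 per well in 384-well plates and pre-incubated 1 hour at 37 °C with compound pin-transferred to 10 μM final. After 1 hour, a PRR agonist was added and cells incubated overnight. Supernatant NF-κB (SEAP, QUANTI-Blue, 620 nm absorbance) and IRF (Lucia luciferase, QUANTI-Luc, luminescence) signals were divided by the mean agonist-only control on the same plate to give fold change. Two replicate plates were averaged, with errors by propagation.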

[2] = system: RAW-Dual (murine macrophage reporter line); experiment: IRF reporter (Lucia luciferase) activity fold change vs agonist alone; higher = enhanced IRF activity
Procedure, shortened: as §1

[3] = system: RAW-Dual (murine macrophage reporter line); experiment: viability score (confluency relative to resting cells, overnight) (fraction); higher = more viable, active = viable (0.7 or more)
Procedure, shortened: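 Two confluency masks, generated with IncuCyte software over all imaged wells, were applied to IncuCyte images of RAW-Dual macrophages. The cells, in 384-well plates, had been exposed overnight to 10 μM final compound. The viability score is confluency as a fraction of resting cells, and a compound met the cutoff only with both masks above 70% of resting cells.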

[4] = agonist: CpG ODN 1826 0.5 ug/mL

Structure (SMILES) | NF-kB reporter [1, 4] | NF-kB reporter ([1]; agonist: LPS 0.1 ug/mL) | NF-kB reporter ([1]; agonist: MPLA […]) | IRF reporter ([2]; agonist: 3'3'-cGAMP 10 ug/mL) | IRF reporter ([2]; agonist: LPS 0.1 ug/mL) | IRF reporter ([2]; agonist: MPLA […]) | viability score [3]
COc1c(C)cnc(Cn2cccc(-c3nc(C)no3)c2=O)c1C | 0.826 ± 0.2 | 0.937 ± 0.092 | 0.967 ± 0.061 | 0.95 ± 0.033 | 0.995 ± 0.18 | 1.1 ± 0.22 | 0.997 (active)
COc1cccc(-c2nnc(NC(=O)C3CC3)o2)c1 | 1.21 ± 0.071 | 0.987 ± 0.096 | 0.999 ± 0.037 | 0.95 ± 0.055 | 1.04 ± 0.057 | 1.11 ± 0.12 | 1 (active)
CCCC1=NN2C(=N)C(=Cc3cccc(OCc4ccccc4F)c3)C(=O)N=C2S1 | 0.983 ± 0.12 | 0.999 ± 0.1 | 0.972 ± 0.061 | 0.964 ± 0.064 | 1.6 ± 0.16 | 1.17 ± 0.097 | 1.01 (active)
Cc1cc2ncn(CC3CCN(C(=O)COc4ccc(F)cc4)CC3)c2cc1C.O=C(O)C(=O)O | 0.724 ± 0.07 | 1.06 ± 0.1 | 0.931 ± 0.047 | 0.908 ± 0.064 | 0.916 ± 0.09 | 0.814 ± 0.26 | 1 (active)
CC1CCc2nnc(OCC3CCCN3C)cc2C1 (configuration not stated) | 0.837 ± 0.051 | 0.793 ± 0.11 | 0.99 ± 0.059 | 0.972 ± 0.061 | 1.19 ± 0.25 | 1.22 ± 0.48 | 0.996 (active)
C#CC1(O)CCC2C3CCC4=Cc5oncc5CC4(C)C3CCC21C (configuration not stated) | 1.26 ± 0.31 | 1.27 ± 0.094 | 1.2 ± 0.082 | 0.787 ± 0.046 | 1.35 ± 0.2 | 1.56 ± 0.15 | 0.958 (active)
CC(=NNC(=O)CSc1nc2ccccc2n1Cc1ccccc1)c1ccc(Br)cc1 | 0.996 ± 0.12 | 0.996 ± 0.1 | 1.04 ± 0.036 | 0.942 ± 0.042 | 0.946 ± 0.16 | 1.01 ± 0.29 | 0.996 (active)
CCOC(=O)C1=C(C)NC(C)=C(C(=O)OCC)C1c1ccc(OC)cc1OC | 1.01 ± 0.21 | 1.27 ± 0.12 | 1.16 ± 0.18 | 1.01 ± 0.033 | 1 ± 0.24 | 1.25 ± 0.24 | 1 (active)
CN(C)CCCN1c2ccccc2Sc2ccc(Cl)cc21.Cl | 0.377 ± 0.029 | 0.997 ± 0.096 | 1.87 ± 0.041 | 1.07 ± 0.073 | 1.13 ± 0.1 | 1.37 ± 0.17 | 0.306 (inactive)
O=[N+]([O-])c1ccc(C=Nc2sc3c(c2-c2nc4ccccc4s2)CCCC3)cc1 | 0.94 ± 0.059 | 0.955 ± 0.059 | 0.983 ± 0.057 | 0.94 ± 0.04 | 1.2 ± 0.12 | 0.93 ± 0.089 | 1 (active)
Cc1ccc(C(=O)NC(=Cc2ccccc2)C(=O)NCCCn2ccnc2)cc1 | 0.949 ± 0.077 | 1.03 ± 0.069 | 0.907 ± 0.083 | 1.01 ± 0.045 | 1.45 ± 0.25 | 1.12 ± 0.074 | 1.01 (active)
CCOC(=O)C(C)N(c1ccc(OC)cc1)S(C)(=O)=O (configuration not stated) | 0.99 ± 0.056 | 0.985 ± 0.071 | 0.905 ± 0.053 | 1.07 ± 0.053 | 1.22 ± 0.083 | 1.12 ± 0.27 | 0.977 (active)
CN1CCN(C(=O)CN2C(=O)c3cccc4cccc(c34)C2=O)CC1 | 0.881 ± 0.082 | 0.981 ± 0.061 | 0.88 ± 0.091 | 0.971 ± 0.026 | 1.21 ± 0.19 | 0.967 ± 0.26 | 1.01 (active)
O=C(O)c1ccc(-n2nc(-c3ccccc3O)nc2-c2ccccc2O)cc1 | 0.749 ± 0.082 | 0.917 ± 0.1 | 1.11 ± 0.13 | 0.902 ± 0.042 | 1.31 ± 0.14 | 1.49 ± 0.15 | 0.988 (active)
O=C(Oc1ccc(Cl)c2cccnc12)c1cccc(Cl)c1 | 0.981 ± 0.16 | 1.05 ± 0.093 | 0.926 ± 0.11 | 0.994 ± 0.032 | 1.41 ± 0.21 | 1.45 ± 0.15 | 1 (active)
COC(=O)C1=C(C)N(C)C(C)=C(C(=O)OC)C1c1cccc(C(F)(F)F)c1 | 0.884 ± 0.069 | 1.07 ± 0.093 | 0.955 ± 0.082 | 0.995 ± 0.035 | 1.32 ± 0.22 | 0.976 ± 0.073 | 1.01 (active)
CC(C)Oc1ccc(Br)cc1C=C(C#N)c1nn(CCO)c(N)c1C#N | 1.33 ± 0.11 | 1.16 ± 0.066 | 1.11 ± 0.077 | 0.91 ± 0.027 | 1.2 ± 0.22 | 1.03 ± 0.18 | 1.01 (active)
COC1CC2CCC(C1)N2S(=O)(=O)c1ccc(Br)cc1 (configuration not stated) | 0.93 ± 0.089 | 1.05 ± 0.1 | 0.909 ± 0.04 | 1.01 ± 0.11 | 1.22 ± 0.16 | 1.15 ± 0.24 | 1.01 (active)

Structure (SMILES) | NF-kB reporter [1, 4] | NF-kB reporter ([1]; agonist: LPS 0.1 ug/mL) | NF-kB reporter ([1]; agonist: MPLA […]) | IRF reporter ([2]; agonist: 3'3'-cGAMP 10 ug/mL) | IRF reporter ([2]; agonist: LPS 0.1 ug/mL) | IRF reporter ([2]; agonist: MPLA […]) | viability score [3]
CN1CCN(CC(=O)N2c3ccccc3C(=O)Nc3cccnc32)CC1.Cl.Cl | 1.49 ± 0.35 | 1.03 ± 0.1 | 1.15 ± 0.077 | 0.96 ± 0.036 | 1.08 ± 0.12 | 1.06 ± 0.15 | 0.984 (active)
O=C(NCCOc1cccc2cccnc12)c1c(F)cccc1F | 0.911 ± 0.088 | 1.01 ± 0.13 | 0.859 ± 0.049 | 0.961 ± 0.048 | 1.01 ± 0.1 | 1.05 ± 0.31 | 1.01 (active)
CCOC(=O)C1=C(COCCN)NC(C)=C(C(=O)OC)C1c1ccccc1Cl (configuration not stated) | 0.533 ± 0.055 | 0.899 ± 0.052 | 1.55 ± 0.14 | 1.58 ± 0.1 | 1.34 ± 0.12 | 1.13 ± 0.095 | 0.589 (inactive)
Cc1cc2c(s1)Nc1ccccc1N=C2N1CCN(C)CC1 | 0.278 ± 0.057 | 1.03 ± 0.36 | 0.929 ± 0.056 | 0.819 ± 0.049 | 1.16 ± 0.37 | 0.974 ± 0.075 | 1 (active)
O=C(Nc1c(Cl)cncc1Cl)c1ccc(OC(F)F)c(OCC2CC2)c1 | 2.48 ± 0.36 | 1.99 ± 0.17 | 1.44 ± 0.1 | 0.804 ± 0.025 | 0.908 ± 0.094 | 1.24 ± 0.22 | 0.968 (active)
Cc1ccc(-c2nn(-c3ccccc3)cc2C=C(C#N)C(N)=O)o1 | 1.04 ± 0.26 | 0.991 ± 0.081 | 1 ± 0.081 | 1.01 ± 0.041 | 1.22 ± 0.2 | 1.12 ± 0.11 | 0.966 (active)
O=C(c1cc2nc(-c3ccccc3)cc(-c3ccccc3)n2n1)N1CCCCCC1 | 0.999 ± 0.081 | 1.16 ± 0.077 | 0.976 ± 0.065 | 0.965 ± 0.035 | 1.37 ± 0.19 | 1.12 ± 0.078 | 1.02 (active)
CCC(C)(C)C(=O)OC1CC(C)C=C2C=CC(C)C(CCC3CC(O)CC(=O)O3)C21 (configuration not stated) | 1.65 ± 0.13 | 1.56 ± 0.11 | 1.91 ± 0.18 | 0.43 ± 0.014 | 0.918 ± 0.087 | 0.524 ± 0.11 | 0.912 (active)
Cn1ccnc1Sc1nc(Nc2cccc(Cl)c2)nc(N2CCOCC2)n1 | 0.519 ± 0.045 | 1.03 ± 0.12 | 1.21 ± 0.13 | 0.474 ± 0.019 | 1.24 ± 0.14 | 1.09 ± 0.23 | 1.01 (active)
Clc1ccc(Nc2nc3nonc3nc2NC2C3CC4CC(C3)CC2C4)cc1 (configuration not stated) | 1.15 ± 0.12 | 1.15 ± 0.07 | 1.2 ± 0.096 | 0.702 ± 0.27 | 1.32 ± 0.17 | 1.15 ± 0.16 | 0.931 (active)
COc1ccccc1-c1nnc(NC(=O)c2cc(C)nn2C)o1 | 1.08 ± 0.11 | 1 ± 0.079 | 1.01 ± 0.08 | 0.945 ± 0.034 | 0.965 ± 0.064 | 0.953 ± 0.17 | 0.998 (active)
N#CC[C@@H](C1CCCC1)n1cc(-c2ncnc3[nH]ccc23)cn1 | 1.95 ± 0.28 | 0.915 ± 0.29 | 0.914 ± 0.051 | 0.164 ± 0.0051 | 0.359 ± 0.081 | 0.595 ± 0.067 | 0.999 (active)
Cc1cc(-c2ccc(N=Cc3ccc(Cl)c([N+](=O)[O-])c3)c(C)c2)ccc1N=Cc1ccc(Cl)c([N+](=O)[O-])c1 | 1.01 ± 0.056 | 1.01 ± 0.073 | 1.02 ± 0.065 | 0.821 ± 0.031 | 1.38 ± 0.11 | 1.13 ± 0.19 | 1 (active)
O=C(CSC1CC(=O)N(c2ccc(C(=O)O)cc2)C1=O)Nc1ccc(F)cc1 (configuration not stated) | 0.998 ± 0.081 | 0.967 ± 0.14 | 1.52 ± 0.53 | 0.578 ± 0.021 | 1.25 ± 0.15 | 1.38 ± 0.22 | 1.01 (active)
CNC1CCCN(c2c(F)cc3c(=O)c(C(=O)O)cn(C4CC4)c3c2OC)C1 (configuration not stated) | 0.783 ± 0.095 | 0.821 ± 0.04 | 1.12 ± 0.16 | 1.02 ± 0.048 | 1.35 ± 0.094 | 1.43 ± 0.14 | 0.999 (active)
O=C(CSc1nc[nH]n1)NC(c1ccccc1)c1ccccc1 | 0.77 ± 0.077 | 0.86 ± 0.053 | 1.01 ± 0.088 | 0.51 ± 0.033 | 1.33 ± 0.096 | 1.62 ± 0.17 | 1.01 (active)
CCN1CCN(S(=O)(=O)c2ccc(Oc3ccccc3)cc2)CC1 | 1 ± 0.061 | 1.01 ± 0.11 | 1.09 ± 0.036 | 0.905 ± 0.043 | 1.09 ± 0.1 | 1.03 ± 0.21 | 0.996 (active)
O=C(C=Cc1ccc2c(c1)OCO2)NCc1ccccn1 | 0.994 ± 0.16 | 1.08 ± 0.089 | 0.897 ± 0.069 | 0.933 ± 0.041 | 1.27 ± 0.27 | 1.28 ± 0.15 | 0.994 (active)
